Drawing on PubChem BioAssay AID1578 (Sanford-Burnham Center for Chemical Genomics, 2009), this text covers inhibition for 30 compounds.

Hit rate of the full screen: of about 290,000 compounds, about 3,000 (1%) were called active. Many of the other results were omitted from the sample, so actives are more common in it than they were. A number with no mark means an inactive call. No stated cut-off is given here; in the data, active means inhibition mostly above about 36% (no sharp cut-off); inactive means mostly below about 34%.

The nature of this assay: inhibition of NOD1-driven NF-kB reporter – cell-based, luminescence, uHTS, primary screen (AID 1578).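 Further: HEK-293T reporter cells stimulated with the NOD1 agonist gamma-tri-DAP.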 Particulars: NOD1-driven NF-kB luciferase reporter cells, at 4 µM, active compounds read high.
For orientation: inhibition means the relative decrease from the control value, in per cent. For the compound `CCOC(=O)c1c(-c2ccc(C)o2)csc1NC(=S)NC(=O)c1ccc(F)cc1`, the inhibition is 37.3%. For `Cc1c(CCC(=O)O)c(=O)n2c([nH]c3ccccc32)c1C#N`, the inhibition was 0.9%. Next, `Cc1ccc(NCC(=O)N/N=C/c2cc3ccccc3nc2Cl)cc1`: -21.8%. The figure for `CCOC(=O)c1c(Nc2ccccc2)sc(/C=C2\C=Nc3ccccc32)c1O` is -68%; for `Cc1[nH]n(-c2cccc3ccccc23)c(=O)c1/C=N/NC(=O)c1cccc([N+](=O)[O-])c1` it is -8.2%. The figure for `CCn1c2ccccc2c2cc(C3C(C#N)=C(N)Oc4n[nH]c(COC)c43)ccc21` (stereo not given) is 54.9% (active).

Take `CC(=O)Nc1ccc(S(=O)(=O)Nc2ccn(Cc3ccccc3Cl)n2)cc1`: the inhibition was -42.3%. On to `COc1ccc(C)cc1-n1nc2ccccc2n1`, for which the inhibition was -40%. The figure for `CCOc1cc(/C=C2/C(=O)ON=C2C)cc(Br)c1O` is 25.8%; for `COc1ccc(C(=O)NNC(=O)C(=O)/C=C(\O)c2ccc(C)cc2)cc1` it is 0.6%; for `COc1ccc(Oc2cnc3ccccc3n2)cc1` it is 60.3% (active). The figure for `C(=C\c1ccc2ccccc2n1)/c1ccccc1` is 0%. With `Cc1cc(/C=N/Nc2nc(N)ncc2[N+](=O)[O-])c(C)n1-c1cccc(C(F)(F)F)c1`, the inhibition is -14.7%. For `Cc1ccccc1N(C(=O)c1ccccn1)C(C(=O)NCc1ccccc1)c1ccncc1` (stereo not given), the inhibition is -21.2%. Next, `COc1ccc(C(=O)C2CCCN(C(=O)COc3ccc(C(C)=O)cc3)C2)cc1F` (stereo not given): -21.9%. Next, `O=C(NNC1=C(C(=O)C(F)(F)F)CCC1)c1cccc(Cl)c1`: 83% (active); `COC(=O)c1ccccc1C(=O)c1cccc2ccccc12`: 30.1%.

For the compound `CC1C(=O)N(Cc2ccc(F)cc2)c2ccccc2N1C(=O)c1c(F)cccc1F` (stereo not given), the inhibition is 43.5% (active). The figure for `COc1ccc(CCC(=O)O)cc1OC` is -2.3%; for `COC(=O)c1scc(C)c1NC(=O)c1ccc(Cl)cc1` it is -13.3%; for `CCOC(=O)c1cnc2ccc(OCC)cc2c1NCc1ccccc1` it is -5.7%. Next, `CC(=O)C1=C(C)NC(=O)NC1c1cccc([N+](=O)[O-])c1O` (stereo not given): -9.2%. As for `COc1ccc(/C=N\NC(=O)c2ccccc2)cc1COc1ccc(F)cc1`, the inhibition was 39.2%.

Regarding `Cc1c(C(=O)N2CCN(c3ccccc3)CC2)sc2nc3n(c(=O)c12)CCC3`, the inhibition was 0.9%. Next, `CN(c1ncnc(N)c1[N+](=O)[O-])C1CCCCC1`: 80.2% (active). The figure for `Cc1ccc(/C=C2\SC(=S)N(c3cccnc3)C2=O)cc1` is -15%; for `CCNC(=O)C1CCCc2c1[nH]c1ccc(Cl)cc21` (stereo not given) it is -25.3%; for `O=C(Nc1ccccc1)NN(C(=O)CCl)c1ccccc1` it is 73.9% (active). The figure for `COc1cc2c(cc1OC)CN(CC(=O)Nc1ccc(C)c(S(=O)(=O)N3CCOCC3)c1)CC2` is -14.6%; for `Cc1nnc(NC(=O)c2cccc(S(=O)(=O)N3CCc4ccccc43)c2)s1` it is 11.7%.
